# Source: PubChem BioAssay (EPA / NIEHS)
# Where “and” joins values, the source holds several entries; their conditions need not be identical. Equal values may be shown once. Results filed as inconclusive are left out. Some compounds were tested as several samples or in several runs, with calls that do not always agree. Calls of active or inactive are those of the source. How the source made its calls: active means hit-call score of the fitted dose curve at least 0.9, where 1 is the maximum; inconclusive means response in the unintended direction; inactive means score below 0.9.
# What was measured:
# [1] = ArunA_CellTiter_hNP: Viability Assessment in the ArunA Biomedical's Oris Neural Crest (hNC) Cell Migration Assay (AID 2283753)
# How it was run: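 Viability read with CellTiter 96 Aqueous One after 72 h chemical exposure of human hNP1 neuroprogenitors, which were plated on Matrigel in LIF/bFGF medium 16 h beforehand. Endpoint fitted in positive direction relative to DMSO.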
# [2] = ArunA_Migration_hNP: ArunA Biomedical's Oris Neuroprogenitor (hNP) Cell Migration Assay (AID 2283754)
# How it was run: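 Readout is calcein-AM fluorescence (ex494/em517) of cells migrating into the detection zone, relative to DMSO. hNP1 cells (H9-derived) grown on Matrigel behind stoppers 16 h, then stoppers pulled and chemical applied 72 h; cytochalasin D as control.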
# [3] = ArunA_Migration_hNC: ArunA Biomedical's Oris Neural Crest (hNC) Cell Migration Assay (AID 2283755)
# Method: ArunA_Migration_hNC is a cell-based, single-readout assay that uses human H9-derived embryonic neural crest stem cells (hNC). Measurements were taken 72 hours after chemical dosing in a 96-well plate.ArunA_Migration_hNC is an assay component measured from the ArunA_Migration_hNC assay. It is designed to make measurements of cell migration, a form of distribution reporter, as detected with fluorescence intensity signals by HCS Fluorescent Imaging technology. Data from the assay component ArunA_Migration_hNC was analyzed at the endpoint, ArunA_Migration_hNC, in the positive analysis fitting direction relative to DMSO as the negative control and baseline of activity. Using a type of distribution reporter, loss-of-signal activity can be used to understand the cell migration. To generalize the intended target to other relatable targets, this assay endpoint is annotated to the neurodevelopment intended target family, where the subfamily is migration.
# To assess the hNP and hNC migration and cell titer endpoints, 60,000 cells per well were plated onto Matrigel in basal growth medium with LIF and bFGF in a 96-well plate format. Plates were incubated for 16 h at 37C followed by a 72 h exposure to chemical in the test medium. For the migration endpoints, cells were seeded and incubated in presence of 'seeding stoppers' to prevent cell migration and growth into the detection zone. At the beginning of chemical exposure, stoppers were removed, and growth medium was replaced with test medium. In the case of the stopper control wells, stoppers remained in place following replacement of growth medium with test medium. […] Cell viability in the detection zone was quantitated using a Flexstation3 microplate reader (ex494 nm/em 517 nm). Corresponding cell titer endpoints were assessed for the hNP and hNC cells using the Promega CellTiter Aqueous One Solution Cell Proliferation Assay (Cat no. G3581; CellTiter 96). Finally, to gain insight into the mechanisms by which cells migrate into the detection zone, Ki-67 expression was quantified for 10 additional chemicals in the hNP and hNC systems. […]
# [4] = ArunA_NOG_NucleusCount: ArunA Biomedical's Neurite Outgrowth (NOG) Assay for Nucleus Count (AID 2283756)
# How it was run: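 Viable neuron count, from Hoechst nuclei passing size and intensity gates, imaged at 20x on differentiated H9-derived human neurons. Exposure lasted 48 h from seeding; activity was scored relative to DMSO.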
# [5] = ArunA_NOG_NeuriteLength: ArunA Biomedical's Neurite Outgrowth (NOG) Assay for Neurite Length (AID 2283757)
# How it was run: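 Total neurite length per neuron, from traced βIII-tubulin-labelled processes longer than 10 um on viable Hoechst-gated cells, was scored as decrease from DMSO. Cells were hESC (H9)-derived neurons given 48 h chemical exposure immediately after seeding.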
# [6] = ArunA_NOG_NeuritesPerNeuron: ArunA Biomedical's Neurite Outgrowth (NOG) Assay for Neurites Per Neuron (AID 2283758)
# How it was run: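 Differentiated human H9-derived neurons exposed to chemicals for 48 h from seeding, then stained with Hoechst and βIII-tubulin/DyLight 488. Automated imaging counted neurites (processes >10 um) per valid neuron; loss of signal versus DMSO scored.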
# [7] = molecular target: Luciferin 4-monooxygenase (Photinus pyralis) (UniProt P08659); experiment: CCTE_Simmons_QuantiLum_inhib_2: CCTE's Firefly Luciferase Inhibition Assay, Simmons Lab (AID 2283767);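 on AC50: potency for inhibitors that lower luciferase luminescence relative to DMSO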
# How it was run: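 Eight-point titrations of each chemical, 5 nM–87.5 uM final in 0.5% DMSO, were run in three biological replicates against recombinant luciferase for 30 min at 37C. Bioluminescence signal loss, read on reagent injection, gave the inhibition endpoint.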
# [8] = ArunA_NOG_BranchPointsPerNeurite: ArunA Biomedical's Neurite Outgrowth (NOG) Assay for Branch Points Per Neurite (AID 2283759)
# Method: ArunA_NOG (Neurite Outgrowth) is a cell-based, image-based assay that uses human H9-derived embryonic differentiated neurons (hNN). Measurements were taken 48 hours after chemical dosing in a 96-well plate.ArunA_NOG_BranchPointsPerNeurite is an assay component measured from the ArunA_NOG assay. It is designed to make measurements of neurite outgrowth related to branch points per neurite, using a form of morphology reporter, as detected with fluorescence intensity signals by HCS Fluorescent Imaging technology. Data from the assay component ArunA_NOG_BranchPointsPerNeurite was analyzed at the endpoint, ArunA_NOG_BranchPointsPerNeurite, with bidirectional fitting relative to DMSO as the negative control and baseline of activity. Using a type of morphology reporter, gain-of-signal activity can be used to understand developmental effects. To generalize the intended target to other relatable targets, this assay endpoint is annotated to the neurodevelopment intended target family, where the subfamily is neurite outgrowth.
# Chemical treatment: Differentiated hNN cells were seeded and immediately exposed to test medium for 48 h. Following chemical exposure, cell bodies were stained with Hoechst 33,258 to quantitate viable neuron count and neurites were labeled with bIII-tubulin/DyLight1 488. High content imaging assessed the neurite outgrowth endpoints: neurite total length per neuron (um), neurite count per neuron, and branch points per neurite using the methods described in (Harrill et al 2010). […] Plates were then loaded into a Cellomics ArrayScan VTI HCS reader high-content imaging system (ThermoFisher Scientific, Waltham, MA) for automated image acquisition and morphometric analyses. […] Fixed integration times for image acquisition in each channel were determined by manual sampling of control-treated wells across multiple plates. […] Nuclei with size and intensity values outside of the ranges determined a priori for viable cells were identified in the channel 1 image and rejected from further analyses. […]
# [9] = system: chicken Androgen Receptor (AR), gene 422165; experiment: ATG_chAR_XSP1: Attagene TRANS-FACTORIAL Multi-Species (XSP1) HepG2 Assay for chicken Androgen Receptor (AR) (AID 2283768)
# How it was run: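 Reporter mRNA read by RT-PCR with fluorescent labelling and capillary electrophoresis 24 h after chemical dosing of transiently transfected HepG2 cells. Chicken AR-Gal4 chimera, partially stimulated with 3 nM 6-alpha-fluorotestosterone; activity fitted upward relative to DMSO.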
# [10] = system: frog Androgen Receptor (AR), gene 399456; experiment: ATG_frAR_XSP1: Attagene TRANS-FACTORIAL Multi-Species (XSP1) HepG2 Assay for frog Androgen Receptor (AR) (AID 2283770)
# Method: ATG_XSP1_multi-species_TRANS is a cell-based, multiplexed assay created by modifying the existing Attagene TRANS-FACTORIAL system to include a panel of nuclear receptors from some or all the following species: human (Homo sapiens), mouse (Mus musculus), frog (Xenopus laevis), zebrafish (Danio rerio), chicken (Gallus gallus), and turtle (Chrysemys picta). The ECOTOX-FACTORIAL format uses HepG2, a human liver cell line, with measurements taken at 24 hours after chemical dosing in a 24-well plate. Xsp1 included 3 nM 6-alpha-fluorotestosterone to partially stimulate the androgen receptor.ATG_frAR_XSP1 is one of 29 assay components measured or calculated from the ATG_XSP1_multi-species_TRANS assay. It is designed to make measurements of mRNA induction, a form of inducible reporter, as detected with fluorescence intensity signals by Reverse transcription polymerase chain reaction (RT-PCR) and Capillary electrophoresis technology.The assay endpoint ATG_frAR_XSP1 was analyzed in the positive analysis fitting direction relative to DMSO as the negative control and baseline of activity. […] Furthermore, this assay endpoint can be referred to as a primary readout, because this assay has produced multiple assay endpoints where this one serves a reporter gene function. […]
# Chain of Luciferin 4-monooxygenase (Photinus pyralis) (P08659 whole entry, looked up): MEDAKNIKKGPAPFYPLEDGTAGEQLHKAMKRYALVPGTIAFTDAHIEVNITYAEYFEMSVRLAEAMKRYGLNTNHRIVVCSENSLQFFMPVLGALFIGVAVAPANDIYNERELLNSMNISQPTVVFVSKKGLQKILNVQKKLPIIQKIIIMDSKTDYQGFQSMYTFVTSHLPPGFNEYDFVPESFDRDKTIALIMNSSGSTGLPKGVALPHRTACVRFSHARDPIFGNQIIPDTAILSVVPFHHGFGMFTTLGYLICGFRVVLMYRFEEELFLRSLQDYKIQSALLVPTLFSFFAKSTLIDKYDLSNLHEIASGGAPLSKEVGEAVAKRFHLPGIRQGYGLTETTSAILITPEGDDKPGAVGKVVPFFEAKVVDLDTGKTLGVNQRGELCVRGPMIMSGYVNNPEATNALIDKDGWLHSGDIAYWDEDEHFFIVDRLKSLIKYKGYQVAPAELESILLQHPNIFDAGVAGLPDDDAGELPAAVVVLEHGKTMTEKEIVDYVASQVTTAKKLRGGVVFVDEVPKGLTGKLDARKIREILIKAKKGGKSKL
smiles,measurement,setting,value
Oc1ccc2ccc3cccc4ccc1c2c34,AC50,[1],25.8 µM (active)
same,AC50,[2],50 µM (active)
same,AC50,[3],13.9 µM (active)
same,outcome,[4],inactive
same,outcome,[5],inactive
same,outcome,[6],inactive
same,AC50,[7],48 µM (active)
c1ccc(NNc2ccccc2)cc1,AC50,[7],20.4 µM (active)
CN(C)C(=O)Nc1ccc(Cl)cc1,outcome,[7],inactive
Nc1ccc(Cc2ccc(N)cc2)cc1,outcome,[7],inactive
Cc1ccc(N=C=O)cc1N=C=O,AC50,[7],22.6 µM (active)
Nc1ccc(N=Nc2ccccc2)cc1,AC50,[7],3.16 µM (active)
Cc1cccc(N)c1N,AC50,[7],35.7 µM (active)
Clc1ccc(Cl)c(Cl)c1,outcome,[2],inactive
same,outcome,[4],inactive
same,outcome,[6],inactive
same,outcome,[8],inactive
Nc1ccc(Cl)cc1N,AC50,[7],9.28 µM (active)
C=CCc1ccc2c(c1)OCO2,outcome,[7],inactive
[Cl-].[Cl-].[Hg+2],AC50,[7],10.4 µM (active)
Nc1cc(Cl)cc(C(=O)O)c1Cl,outcome,[7],inactive
CCC[CH2][Sn]([Cl])([CH2]CCC)[CH2]CCC,AC50,[9],0.334 µM (active)
CO[C@@H]1[C@H](OC(=O)NC(=O)CCl)CC[C@]2(CO2)[C@H]1[C@@]1(C)O[C@@H]1CC=C(C)C,AC50,[1],0.00608 µM (active)
same,outcome,[1],inactive
same,outcome,[2],inactive
same,AC50,[3],22.8 nM (active) and 5 µM (active)
same,outcome,[4],inactive
same,outcome,[5],inactive
same,outcome,[6],inactive
same,outcome,[8],inactive
same,outcome,[7],inactive
COC(=O)Nc1nc2ccccc2[nH]1,outcome,[7],inactive
CCC(C)c1ccc(O)cc1 (stereo not given),outcome,[7],inactive
CN(C)[C@@H]1C(=O)C(C(N)=O)=C(O)[C@@]2(O)C(=O)C3=C(O)c4c(O)cccc4[C@@](C)(O)[C@H]3C[C@@H]12,outcome,[7],inactive
Oc1ccccc1Cl,outcome,[7],inactive
CCOC(=O)[C@]1(c2ccccc2)Oc2ccccc2[C@@H]1N,outcome,[7],inactive
CCCCC(CC)COC(=O)c1ccc(C(=O)OCC(CC)CCCC)c(C(=O)OCC(CC)CCCC)c1 (stereo not given),outcome,[7],inactive
COC(=O)c1ccccc1N,outcome,[7],inactive
C[C@]12C=CC3=C4CCC(=O)C=C4CC[C@H]3[C@@H]1CC[C@@H]2O,outcome,[7],inactive
same,AC50,[9],0.00303 µM (active)
same,AC50,[10],0.0124 µM (active)
CCCCCOC(=O)c1ccccc1C(=O)OCCCCC,outcome,[9],inactive
O=P(OCCCl)(OCCCl)OCCCl,outcome,[2],inactive
same,outcome,[3],inactive
same,outcome,[5],inactive
same,outcome,[6],inactive
same,outcome,[8],inactive
CN(C)c1ccc(C(=O)c2ccc(N(C)C)cc2)cc1,AC50,[7],11.6 µM (active)
Cc1cc(N=Nc2ccccc2C)ccc1N,AC50,[7],3.76 µM (active)
CCCCOC(=O)c1ccccc1C(=O)OCc1ccccc1,outcome,[7],inactive
same,outcome,[9],inactive
Cc1ccc(N)cc1,outcome,[7],inactive
Cc1ccc(N)c(N)c1,AC50,[7],0.334 µM (active)
N#CC(Br)(Br)C(N)=O,outcome,[7],inactive
CN(C)c1ccccc1,outcome,[7],inactive
